Binding signal data for 14 sequences are collected here from paper PMC5700166.

Test in all cases: protein-binding microarray (PBM); PBM: ~300 nM protein, 6 mM HEPES pH 7.8, 80 mM KCl, 0.5 mM EDTA, 0.5 mM EGTA, 6% glycerol, 35 ng/ul poly-dIdC, 1% milk, 1 h, room temperature; Ap Aiptasia and Nv Nematostella (sea anemones) / Co Capsaspora / Aq Amphimedon (sponge) / Dm Drosophila / Hu human; RHD is the Rel homology domain; high values mean tight binding
What all share (conditions): dsDNA, one strand shown

One experiment has as its target T1, GST-Ap-NF-kB RHD (Exaiptasia pallida (Aiptasia), UniProt A0A913YAJ5 2-422).
T1 sequence: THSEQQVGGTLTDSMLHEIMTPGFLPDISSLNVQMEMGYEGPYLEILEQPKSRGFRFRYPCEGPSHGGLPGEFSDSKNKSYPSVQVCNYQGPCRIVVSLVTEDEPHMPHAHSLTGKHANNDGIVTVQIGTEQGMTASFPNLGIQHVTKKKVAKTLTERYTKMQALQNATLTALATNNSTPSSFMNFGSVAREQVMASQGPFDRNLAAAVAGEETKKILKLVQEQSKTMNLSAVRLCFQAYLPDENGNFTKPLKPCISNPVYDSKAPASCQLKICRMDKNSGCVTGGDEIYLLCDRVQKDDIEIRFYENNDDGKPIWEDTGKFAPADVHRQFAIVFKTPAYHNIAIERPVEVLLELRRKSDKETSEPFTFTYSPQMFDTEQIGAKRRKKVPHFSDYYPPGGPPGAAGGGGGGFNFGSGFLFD

The target of experiment [1] is T2, GST-Nv-NF-kB (Cys allele) (Nematostella vectensis, UniProt E5G601 2-411).
T2 sequence: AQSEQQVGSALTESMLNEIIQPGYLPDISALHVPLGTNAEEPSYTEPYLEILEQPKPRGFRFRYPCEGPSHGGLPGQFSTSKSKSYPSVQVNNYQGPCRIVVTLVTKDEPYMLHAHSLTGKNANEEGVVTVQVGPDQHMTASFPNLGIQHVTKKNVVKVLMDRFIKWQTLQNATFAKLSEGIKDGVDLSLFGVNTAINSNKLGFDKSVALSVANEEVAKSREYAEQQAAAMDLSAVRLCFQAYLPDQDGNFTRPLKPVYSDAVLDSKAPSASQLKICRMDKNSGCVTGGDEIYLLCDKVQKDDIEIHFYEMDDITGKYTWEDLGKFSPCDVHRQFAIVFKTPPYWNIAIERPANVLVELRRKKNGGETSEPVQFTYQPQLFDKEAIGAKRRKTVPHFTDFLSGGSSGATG

Another experiment addresses T3, GST-Co-NF-kB (Capsaspora owczarzaki, UniProt F1ARL5 200-546).
T3 sequence: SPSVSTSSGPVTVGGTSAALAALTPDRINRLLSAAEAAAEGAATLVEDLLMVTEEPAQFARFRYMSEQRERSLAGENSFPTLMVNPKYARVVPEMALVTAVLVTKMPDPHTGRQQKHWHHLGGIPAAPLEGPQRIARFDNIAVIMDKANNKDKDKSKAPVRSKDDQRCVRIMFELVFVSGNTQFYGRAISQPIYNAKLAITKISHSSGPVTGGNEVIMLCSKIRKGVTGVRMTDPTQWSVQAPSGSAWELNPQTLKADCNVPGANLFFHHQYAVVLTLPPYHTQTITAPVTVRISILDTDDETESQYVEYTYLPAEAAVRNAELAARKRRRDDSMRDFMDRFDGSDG

A further experiment concerns the target T4, GST-Dm-Relish (Drosophila melanogaster, UniProt Q94527 99-473).
T4 sequence: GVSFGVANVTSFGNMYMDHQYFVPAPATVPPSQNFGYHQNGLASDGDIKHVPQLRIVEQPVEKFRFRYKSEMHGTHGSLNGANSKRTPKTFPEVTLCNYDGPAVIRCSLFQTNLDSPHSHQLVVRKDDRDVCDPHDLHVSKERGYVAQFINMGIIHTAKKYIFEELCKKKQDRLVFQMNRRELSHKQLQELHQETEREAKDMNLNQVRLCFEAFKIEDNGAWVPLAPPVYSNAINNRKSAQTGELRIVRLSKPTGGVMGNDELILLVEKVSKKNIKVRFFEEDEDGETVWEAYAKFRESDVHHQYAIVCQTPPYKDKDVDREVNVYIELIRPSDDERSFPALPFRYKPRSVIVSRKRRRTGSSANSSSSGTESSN

The target in another experiment is T5, GST-Aq-NF-kB (Amphimedon queenslandica, UniProt A9Y5G7 2-389).
T5 sequence: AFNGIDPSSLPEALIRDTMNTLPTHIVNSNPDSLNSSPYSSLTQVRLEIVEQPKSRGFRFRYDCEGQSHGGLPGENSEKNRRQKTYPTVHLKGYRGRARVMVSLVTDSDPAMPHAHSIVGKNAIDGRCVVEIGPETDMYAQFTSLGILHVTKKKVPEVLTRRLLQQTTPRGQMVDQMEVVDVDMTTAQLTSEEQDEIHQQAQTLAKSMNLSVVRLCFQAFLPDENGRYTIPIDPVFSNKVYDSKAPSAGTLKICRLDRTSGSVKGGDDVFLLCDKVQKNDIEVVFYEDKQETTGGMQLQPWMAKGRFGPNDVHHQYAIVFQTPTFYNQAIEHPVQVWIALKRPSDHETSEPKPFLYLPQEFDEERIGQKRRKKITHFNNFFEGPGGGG

With “CCGATTAACATCAGGGAAAGAACTGATGTTAATCGGGTCTTGATTCGCTTGACGCTGCTG”, the binding signal with GST-Ap-NF-kB RHD amounted to 1.89 z-score; in experiment [1], 3.99 z-score; with GST-Co-NF-kB, 2.55 z-score; with GST-Dm-Relish, 6.83 z-score; in the experiment with GST-Aq-NF-kB, 4.9 z-score.
Turning to “CCGATTAACATCAATATACCCCCTGATGTTAATCGGGTCTTGATTCGCTTGACGCTGCTG”, the binding signal is 6.61 z-score with GST-Ap-NF-kB RHD; 4.24 z-score in experiment [1]; 6.57 z-score with GST-Co-NF-kB; 3.69 z-score with GST-Dm-Relish; 4.03 z-score with GST-Aq-NF-kB.
Turning to “CCGATTAACATCAGGGGTTTCACTGATGTTAATCGGGTCTTGATTCGCTTGACGCTGCTG”, the binding signal amounted to 3.56 z-score with GST-Ap-NF-kB RHD; 3.24 z-score in experiment [1]; 2.93 z-score in the experiment with GST-Co-NF-kB; 7.34 z-score with GST-Dm-Relish; 4.84 z-score with GST-Aq-NF-kB.
The matching figures for “CCGATTAACATCATGCGGGAAAATGATGTTAATCGGGTCTTGATTCGCTTGACGCTGCTG”: 2.22 z-score, 3.71 z-score, 4.47 z-score, 1.22 z-score and 2.76 z-score.
On to “CCGATTAACATCAGGGACACCCCTGATGTTAATCGGGTCTTGATTCGCTTGACGCTGCTG”, for which the binding signal in the experiment with GST-Ap-NF-kB RHD worked out at 6.11 z-score; in experiment [1], 4.44 z-score; with GST-Co-NF-kB, 3.39 z-score; with GST-Dm-Relish, 7.09 z-score; in the experiment with GST-Aq-NF-kB, 6.84 z-score.
The matching figures for “CCGATTAACATCAATTTCCCATATGATGTTAATCGGGTCTTGATTCGCTTGACGCTGCTG”: 1.56 z-score, 3.3 z-score, 2.34 z-score, 2.14 z-score and 2.17 z-score.
Take “CCGATTAACATCAGGGGGTACACTGATGTTAATCGGGTCTTGATTCGCTTGACGCTGCTG”: the binding signal with GST-Ap-NF-kB RHD came out at 4.19 z-score; in experiment [1], 2.66 z-score; with GST-Co-NF-kB, 4.33 z-score; with GST-Dm-Relish it was 3.21 z-score; with GST-Aq-NF-kB, 3.31 z-score.
For the sequence “CCGATTAACATCAAAAAGTTCCCTGATGTTAATCGGGTCTTGATTCGCTTGACGCTGCTG”, the binding signal with GST-Ap-NF-kB RHD was 4.61 z-score; in experiment [1], 5.3 z-score; in the experiment with GST-Co-NF-kB, 4.37 z-score; in the experiment with GST-Dm-Relish it was 6.54 z-score; with GST-Aq-NF-kB, 5.9 z-score.
As for “CCGATTAACATCAGGACGTTCCCTGATGTTAATCGGGTCTTGATTCGCTTGACGCTGCTG”, the binding signal with GST-Ap-NF-kB RHD was 2.27 z-score; in experiment [1], 2.22 z-score; with GST-Co-NF-kB, 1.01 z-score; with GST-Dm-Relish, 1.51 z-score; with GST-Aq-NF-kB, 5.14 z-score.
As to “CCGATTAACATCAGGGGGGGTACTGATGTTAATCGGGTCTTGATTCGCTTGACGCTGCTG”, the binding signal with GST-Ap-NF-kB RHD amounted to 5.04 z-score; in experiment [1] it was 3.45 z-score; with GST-Co-NF-kB it was 4.54 z-score; with GST-Dm-Relish, 5.04 z-score; in the experiment with GST-Aq-NF-kB it was 4.67 z-score.
Consider “CCGATTAACATCAGGGGTAAAACTGATGTTAATCGGGTCTTGATTCGCTTGACGCTGCTG”, for which the binding signal stood at 2.3 z-score with GST-Ap-NF-kB RHD; 1.97 z-score in experiment [1]; 6.26 z-score with GST-Co-NF-kB; 1.85 z-score with GST-Dm-Relish; 2.73 z-score with GST-Aq-NF-kB.
As to “CCGATTAACATCAGGGGGTGTAATGATGTTAATCGGGTCTTGATTCGCTTGACGCTGCTG”, the binding signal with GST-Ap-NF-kB RHD amounted to 3.57 z-score; in experiment [1], 3.16 z-score; with GST-Co-NF-kB, 3.87 z-score; with GST-Dm-Relish it was 3.25 z-score; with GST-Aq-NF-kB, 3.21 z-score.
Take “CCGATTAACATCAGGAACCCCCATGATGTTAATCGGGTCTTGATTCGCTTGACGCTGCTG”: the binding signal is 7.5 z-score in the experiment with GST-Ap-NF-kB RHD; 5 z-score in experiment [1]; 2.67 z-score with GST-Co-NF-kB; 9.25 z-score in the experiment with GST-Dm-Relish; 5.35 z-score with GST-Aq-NF-kB.
As for “CCGATTAACATCACGTAAACCCCTGATGTTAATCGGGTCTTGATTCGCTTGACGCTGCTG”, the binding signal with GST-Ap-NF-kB RHD was 3.55 z-score; in experiment [1], 2.68 z-score; in the experiment with GST-Co-NF-kB it was 1.08 z-score; in the experiment with GST-Dm-Relish, 6.43 z-score; in the experiment with GST-Aq-NF-kB, 3.41 z-score.
